Data on six compounds can be found in the supplement of paper PMC9588786.

± gives the standard deviation of the averaged measurements.
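Note: viability read as CCK-8 absorbance at 450 nm in cells co-exposed to the GPX4 inhibitor RSL3, relative to a 0.01% DMSO vehicle control.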

For this assay, the system named is HT-1080. The assay can be described thus: relative cell viability with RSL3 co-treatment (fraction of control); higher = stronger protection from RSL3-induced ferroptosis (higher viability). The conditions noted are these: 10 µM.
On to `O=c1cc(-c2cccc3c2Sc2ccccc2S3)oc(N2CCOCC2)c1`, for which the relative cell viability was determined as 0.57 ± 0.21.
As for `CNC(=O)c1cc(Oc2ccc(NC(=O)Nc3ccc(Cl)c(C(F)(F)F)c3)cc2)ccn1` [Sorafenib], the figure is 0.693 ± 0.14; as for `CCCNC(=O)c1cn2ncnc(Nc3cc(C(=O)NC4CC4)ccc3C)c2c1C`, 0.78 ± 0.04.
As for `CC(=O)c1c(C)c2cnc(Nc3ccc(N4CCNCC4)cn3)nc2n(C2CCCC2)c1=O`, the figure is 0.623 ± 0.074; as for `Cc1ccc(NC(=O)c2cccc(C(C)(C)C#N)c2)cc1Nc1ccc2ncn(C)c(=O)c2c1`, 0.507 ± 0.047.
In the case of `C=CC(=O)Nc1cccc(Oc2nc(Nc3ccc(N4CCN(C)CC4)cc3)ncc2Cl)c1`, the relative cell viability was determined as 0.337 ± 0.057.
